# Screening data deposited in PubChem by National Center for Advancing Translational Sciences (NCATS).
# The list is not random: actives were taken first. Their share in the collection is about 12%.
# HP1b chromo inh: HTS for Inhibitors of HP1-beta Chromodomain Interactions with Methylated Histone Tails. Potency, µM (highest dose often 114 µM), without a hit: at the highest dose activity change, negative = inhibition, hits mostly inhibitors. Chromobox protein homolog 1 (Homo sapiens), P83916. AlphaScreen HP1-beta / biotin-H3K9me3 peptide binding. actives 0.56% (n = 390,000); also: potency is read from the fitted curve at half-maximal effect; nearly all actives have a fitted effect of over 70% in size
#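 AlphaScreen: HP1-beta (50 nM) preformed 30 min with biotin-H3(1-18)K9me3 peptide (50 nM) in PBS pH 7.4, 0.01% Tween-20. Compound added for 30 min at RT, then streptavidin donor/nickel chelate acceptor beads (10 ug/mL) for 30 min.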
# G9a block: qHTS Assay for Inhibitors of Histone Lysine Methyltransferase G9a | Histone-lysine N-methyltransferase EHMT2 (Homo sapiens), Q96KQ7 | G9a H3K9 monomethylation, AlphaScreen, 2 h | Potency, µM (titrated, usually from 102 µM), for inactives: at the highest dose activity, negative = inhibition, hits mostly inhibitors | actives 8.8% (n = 350,000); also: potency is read from the fitted curve at half-maximal effect; % is scaled to controls: 0 for no effect and ±100 for the full control effect; nearly all actives have a fitted effect of over 75% in size
#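 Quantitative HTS format: methyltransferase activity on a biotin-tagged H3K9 peptide is measured by AlphaScreen, using a rabbit anti-monomethyl-H3K9 antibody with streptavidin donor and anti-IgG acceptor beads. Final levels are 20 nM enzyme, 500 nM peptide, 20 uM SAM; 2 h RT.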
# PLK1 PBD block: qHTS for Inhibitors of PLK1-PDB (polo-like kinase 1 - polo-box domain): Primary Screen | Serine/threonine-protein kinase PLK1 (Homo sapiens), P53350 | Plk1 PBD binding of FITC phosphopeptide, fluorescence polarization | Potency, µM, for inactives: max response, negative = inhibition, usual class: inhibitors | actives 2.8% (n = 360,000) | AID 720504, 2013; also: potency is read from the fitted curve at half-maximal effect; series mostly up to about 57 µM; % is scaled to controls: 0 for no effect and ±100 for the full control effect; nearly all actives have a fitted effect of over 65% in size
# PI5P4Ka inh: qHTS for Inhibitors of phosphatidylinositol 5-phosphate 4-kinase (PI5P4K). Phosphatidylinositol 5-phosphate 4-kinase type-2 alpha (Homo sapiens), P48426. PI5P4Kalpha enzyme, ADP-Glo luminescence, 60 min; hits give low values. max response, %. actives 1.2% (n = 330,000). AID 652105, 2013; active = max response of -50% or lower; inconclusive = between -30% and -50%; inactive = -30% or higher; also: value at the top dose of about 77 µM; % is scaled to controls: 0 for no effect and ±100 for the full control effect
#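 Compounds were pin-transferred onto PI5P4Kalpha and substrate in HEPES pH 7.4 buffer with EGTA, CHAPS and 5% DMSO. ATP (5 microM final) started the reaction, which ran 60 minutes at room temperature before ADP-Glo detection.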
# JMJD2A Tudor inh: qHTS Assay for Inhibitors of JMJD2A-Tudor Domain | AID 504339, 2011 | AlphaScreen JMJD2A-Tudor / H3K4me3 peptide binding | Potency, µM (top dose mostly 114 µM), for inactives: at the top dose activity change, negative = inhibition, hits mostly inhibitors | actives 4.4% (n = 390,000) | Lysine-specific demethylase 4A (Homo sapiens), O75164; also: potency is read from the fitted curve at half-maximal effect; % is scaled to controls: 0 for no effect and ±100 for the full control effect; nearly all actives have a fitted effect of over 50% in size
# BAZ2B inh: qHTS Assay for Inhibitors of BAZ2B; Bromodomain adjacent to zinc finger domain protein 2B (Homo sapiens), Q9UIF8; AlphaScreen BAZ2B-H3K14Ac peptide displacement; Potency, µM (titrated, usually from 114 µM), inactives show at the highest dose activity change, negative = inhibition, most hits filed as inhibitors; actives 4.4% (n = 360,000); AID 504333, 2011; also: potency is read from the fitted curve at half-maximal effect; % is scaled to controls: 0 for no effect and ±100 for the full control effect; nearly all actives have a fitted effect of over 60% in size
#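 AlphaScreen displacement of biotin-H3(5-23)K14Ac peptide (50 nM final) from BAZ2B (50 nM final) in PBS pH 7.4, 0.01% Tween-20; complex preformed 30 min RT, then compounds (top 110 uM) 30 min RT, beads 20 min dark.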
# * marks the source's active call; other numbers are inactive results; ? = inconclusive; . = no result given; ! = not active in a repeat; [ ] = another dose, or the depositor's remark. Unless noted, calls follow the shape of the dose curve; as a rule, active = well fitted curve in the direction sought with a large enough effect; inconclusive = small, poorly fitted or top-dose-only effect, or another doubt; inactive = no such curve, though single readings can be large; an effect the other way counts as inactive or inconclusive.
SMILES,HP1b chromo inh,G9a block,PLK1 PBD block,PI5P4Ka inh,JMJD2A Tudor inh,BAZ2B inh
CCN(CC)CCOc1nc(C)nc2c1oc1ccccc12,27%,50µM*,27µM*,-8,?,?
COc1ccc(N=Nc2cnc(C)nc2-c2ccccc2)cc1,-66%,14µM*,0%,16,40µM*,20µM*
CCCNC(=O)c1ccccc1NC(=O)c1ccccc1SC,23%,25µM*,-12%,-1,-14%,-26%
Cc1cc(C)nc(NN2C(=O)C=CC2=O)n1,?,2.8µM*,?,0,?,1%
CC(C)Oc1ccc(C(=O)CCN2CCOCC2)cc1,56%,.,?,2,3%,.
CCOC(=O)Cn1nnnc1CN(Cc1ccc(OC)cc1)Cc1cc2cc(C)ccc2[nH]c1=O,7%,?,0%,.,-26%,-1%
COCCOC(=O)c1c(-c2ccccc2)c(-c2ccccc2)nn(C)c1=O,15%,?,.,.,-8%,-1%
Nc1c(Cl)ncnc1N/N=C/c1ccnc2ccccc12,9%,?,-29%,-3,6%[57.1 µM],5%
Cc1ccc([C@H]2N[C@]3(CCCN(Cc4ccc(F)cc4)C3=O)[C@H]3C(=O)N(Cc4ccccc4)C(=O)[C@@H]23)cc1,.,.,-4%,2,.,.
COc1ccc(CN2CCN(Cc3ccccc3C(F)(F)F)CC2)c(OC)c1,28µM*,45µM*,3%,-5,1.6µM*,28µM*
CCCCNC(=O)CSc1cc(=O)n(C)c2ccccc12,-13%,-22%[12.7 µM],27µM*,-4,-11%[11.4 µM],-3%
Cc1cccc(C)c1Nc1c(-c2ccccc2Cl)nc2cnccn12,79%,3%[59 µM],.,.,11%,16%
COc1ccc(-n2nnnc2SCC(=O)NCc2ccco2)cc1OC,5%,50µM*,-12%,.,-22%,?
O=C(/C=C/c1ccccc1)NC(=O)c1ccccc1O,24%,?,-10%,1,?,79µM*
O=C(CC1N=C2c3ccccc3N=C(SCc3ccc(F)cc3)N2C1=O)NCc1ccco1 (stereo unspecified),24%,-19%[59 µM],-22%,-14,?,-38%
Cc1cc(F)ccc1NCc1ccncc1,22%,25%[59 µM],0%,.,-23%,-10%
C(=N\N1CCN(Cc2ccccc2)CC1)/c1ccccc1,5%,?,?,3,-10%[11.4 µM],?
O=S(=O)(NCC(c1cccs1)S(=O)(=O)c1ccccc1)c1ccc(F)cc1 (stereo unspecified),43%,-3%[59 µM],.,.,-5%,4%
Cn1c(-c2ccco2)n[nH]c1=S,22%,4.5µM*,-19%,6,7.9µM*,-13%
COc1ccccc1-n1c(SCC(=O)NC2CCS(=O)(=O)C2)nc2cc([N+](=O)[O-])ccc21 (stereo unspecified),0%,19%[59 µM],0%,-7,-17%,-2%
CCN1C(=O)[C@H]2[C@@H](c3ccc(-c4ccc(OC)cc4)c(OC)c3)N[C@@](C)(C(=O)OC)[C@H]2C1=O,44%,-6%[2.33 µM],-8%,10,-30%,-13%
COc1ccccc1C(=O)Nc1cccc(OCc2cc(=O)n3ccccc3n2)c1,21%[57 µM],5%[59 µM],.,.,-11%,7%
NS(=O)(=O)c1ccc(CNC(=O)CCCSc2ccccc2)cc1,-9%,-42%,30µM*,-8,?,1%
COCCn1c(=S)[nH]c2cc(C(=O)N3CC(C)CC(C)C3)ccc2c1=O (stereo unspecified),42%,-3%,-15%,1,-11%,-31%
Cc1ccccc1C(=O)c1cccn1CC(=O)NCCN1CCN(c2cccc(C)c2C)CC1,?,-6%[59 µM],-6%,-1,50µM*,?
SMILES,HP1b chromo inh,G9a block,PLK1 PBD block,PI5P4Ka inh,JMJD2A Tudor inh,BAZ2B inh
COc1cc(/C=N/n2cnn(Cc3ccccc3Cl)c2=S)cc(OC)c1OC,-19%,32µM*,?,-4,-29%,-24%
CC1(C)CC(=O)C2=C(C1)Nc1ccccc1S2,-24%,40µM*,-26%,-8,-23%,?
COc1ccc(C(=O)Sc2nncc3ccccc23)cc1,11%,22µM*,?,0,?,71µM*
c1coc(-c2cnc3ccccc3n2)c1,.,.,-17%,2,.,.
O=C(NC(=S)Nc1cccc2cccnc12)c1ccccc1,12%,-16%,-4%,-2,-9%,9%
COc1ccc(/C=C/c2nc(S(=O)(=O)c3ccccc3)c(NCCCN(C)C)o2)cc1OC,63%,79µM*,?,-1,-8%,-6%
COc1ccccc1S(=O)Cc1ccc(C(=O)NCCc2ccc(Cl)cc2)o1 (stereo unspecified),72%,40µM*,-20%,3,-8%,1%
Cc1cc(C)n(Cc2ccccc2Cl)n1,75%,3%[59 µM],-10%,0,-6%,6%
OC(CN1CCN(Cc2ccc3c(c2)OCO3)CC1)c1c[nH]c2ccccc12 (stereo unspecified),2%,16%[0.501 µM],-9%,-3,-25%,0%
COc1ccc(/C=C2\SC(=S)N(C(C(=O)O)c3ccccc3)C2=O)c(OC)c1 (stereo unspecified),7%,50µM*,?,-1,-33%,?
O=C(CCN1C(=O)C2C3C=CC(C3)C2C1=O)NCCc1ccccc1 (stereo unspecified),-5%,-32%,24µM*,-7,-14%[11.4 µM],-6%
CC(C)(O)C#Cc1ccc(C(=O)N2CCCC(CNS(=O)(=O)c3cccs3)C2)o1 (stereo unspecified),28%,28µM*,0%,-1,-13%,-19%
C=CCn1cnnc1SCC(=O)Nc1cccnc1Cl,.,?,.,.,.,-4%
O=C(NCCc1ccccc1)c1ccc(Cn2c(SCc3ccccc3)nc3cccnc32)cc1,32%,-15%[59 µM],.,.,-11%,-4%
COc1cccc(Cn2c(CNC(=O)Cc3cccc(C)c3)nc3cccnc32)c1,11%[57 µM],2%[59 µM],.,.,-12%,-1%
COc1ccc(C2C(C#N)=C(N)N3C(=C2C#N)Sc2ccccc23)cc1 (stereo unspecified),.,6.3µM*,.,.,.,0%
COc1cccc(C2c3c(ncn(CCCN4CCOCC4)c3=N)Oc3ccc4ccccc4c32)c1 (stereo unspecified),.,.,.,.,28µM*,.
Cc1ccc(S(=O)(=O)c2c(N)n(/N=C/c3ccco3)c3nc4ccccc4nc23)cc1,10%,?,2%,-23,1%,-4%
COc1ccc(C(=O)c2cn(Cc3ccccc3F)c3ccc(F)cc3c2=O)cc1,21%,-9%[59 µM],.,.,-22%,79µM*
O=C(Cc1ccccc1)NNC(=S)Nc1ccccc1,38%,?,-13%,4,-3%,0%
Cc1cc(C)n2nc(SCC(=O)c3ccccc3)nc2n1,15%,0%[2.33 µM],-6%,.,-6%,-6%
